The record followed here is the supplement of paper PMC11026393.

Molecules are shown by their SMILES.

This assay relates to H1299. Briefly: difference in mean normalized H2B-mRuby nuclear fluorescence intensity relative to DMSO control (normalized intensity difference (DMSO = 0)); higher = stronger increase in transgene reporter fluorescence. To be noted: 24 h. As for the experimental part: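 Cancer cell lines stably expressing H2B-mRuby2 from a lentiviral PGK promoter were treated with each drug for 24 h and imaged on a Leica DMI8 (ex 541-551 / em 565-605 nm). Nuclei were segmented in CellProfiler. The value is the difference in mean per-nucleus normalized H2B-mRuby intensity versus DMSO-treated cells (about 3 repeats x 4 fields). Doxorubicin is itself fluorescent. Dasatinib is in nM.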

As for `O=C(Nc1ccc2[nH]nc(-c3ccncc3)c2c1)[C@@H]1CCN(CC(=O)N2CCN(c3ccc(-c4ncccn4)cc3)CC2)C1` (concentration unit: uM), the difference was -0.0926 (concentration: 0.05); -0.0835 (concentration: 0.1); -0.13 (concentration: 0.25); -0.131 (concentration: 1); -0.0355 (concentration: 5).

As to `CC(=O)c1c(C)c2cnc(Nc3ccc(N4CCNCC4)cn3)nc2n(C2CCCC2)c1=O` (concentration unit: uM), the difference runs as follows: (concentration: 0.1) -0.156; (concentration: 0.5) -0.266; (concentration: 1) -0.19; (concentration: 5) -0.0957; (concentration: 10) -0.0594.

The compound `C=CCn1c(=O)c2cnc(Nc3ccc(N4CCN(C)CC4)cc3)nc2n1-c1cccc(C(C)(C)O)n1` (concentration unit: uM) showed a difference (concentration: 0.1) of 0.0483; a difference (concentration: 0.5) of 0.108; a difference (concentration: 1) of 0.027; a difference (concentration: 2.5) of -0.00187; a difference (concentration: 5) of -0.0335.

Turning to `COc1cc2nccc(Oc3ccc(NC(=O)C4(C(=O)Nc5ccc(F)cc5)CC4)cc3)c2cc1OC` (concentration unit: uM), the difference was 0.0394 (concentration: 0.5); -0.122 (concentration: 1); -0.0701 (concentration: 2.5); 0.0398 (concentration: 5); 0.0491 (concentration: 10).

For the compound `COc1cc([C@@H]2c3cc4c(cc3[C@@H](O[C@@H]3O[C@@H]5CO[C@@H](C)O[C@H]5[C@H](O)[C@H]3O)[C@H]3COC(=O)[C@H]23)OCO4)cc(OC)c1O` (concentration unit: uM), the difference is, setting by setting: (concentration: 0.5) 0.147; (concentration: 1) 0.0921; (concentration: 2.5) 0.108; (concentration: 5) 0.206; (concentration: 10) 0.153; (concentration: 20) 0.189.

Regarding `CNC(=O)c1ccccc1Sc1ccc2c(/C=C/c3ccccn3)n[nH]c2c1` (concentration unit: uM), the difference by setting is: (concentration: 1) -0.0324; (concentration: 2.5) 0.0393; (concentration: 5) 0.159; (concentration: 10) 0.14; (concentration: 20) 0.156.

For the compound `COC1=C2C[C@@H](C)C[C@H](OC)[C@H](O)[C@@H](C)/C=C(\C)[C@H](OC(N)=O)[C@@H](OC)/C=C\C=C(/C)C(=O)NC(=CC1=O)C2=O` (concentration unit: nM), the difference by setting is: (concentration: 5) -0.0197; (concentration: 25) 0.305; (concentration: 50) 0.532; (concentration: 100) 0.567; (concentration: 500) 0.435.

Take `Cn1c(=O)n(-c2ccc(C(C)(C)C#N)cc2)c2c3cc(-c4cnc5ccccc5c4)ccc3ncc21` (concentration unit: nM): the difference (concentration: 10) turned out to be 0.158; the difference (concentration: 50) came out at 0.191; the difference (concentration: 100) worked out at 0.157; the difference (concentration: 250) was 0.0684; the difference (concentration: 500) came to 0.0286.
